Measured values: the supplement of paper PMC11628255, “Interference of metal ions on the bioluminescent signal of firefly, Renilla, and NanoLuc luciferases in high-throughput screening assays” (Frontiers in Chemistry, 2024)
± gives the standard deviation of the averaged measurements.

Key:
[1] = system: NanoLuc luciferase (NLuc); assay: residual bioluminescent signal relative to negative (DMSO) control; higher = less interference (more residual luciferase signal)
How it was run: (§1)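 Purified firefly, NanoLuc or Renilla luciferase was tested with each metal salt at 0.01, 1 and 5 mM final, in 384-well plates. Buffers were screening or HEPES. Salts in water were pre-incubated with enzyme for 10 min at room temperature, and luminescence was read 10 min after substrate addition. Wells were run in triplicate. Residual signal is each well's luminescence as a percentage of the mean vehicle (DMSO) control on the same plate.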

[2] = system: Renilla luciferase (RLuc); assay: as above
How it was run: as §1

[3] = metal salt concentration 0.01 mM, HEPES conditions (100 mM HEPES, 0.1% BSA, pH 7.5)
[4] = metal salt concentration 0.01 mM, screening conditions (PBS, 0.1% BSA, pH 7.4)
[5] = metal salt concentration 1 mM, HEPES conditions (100 mM HEPES, 0.1% BSA, pH 7.5)
[6] = metal salt concentration 1 mM, screening conditions (PBS, 0.1% BSA, pH 7.4)
[7] = metal salt concentration 5 mM, HEPES conditions (100 mM HEPES, 0.1% BSA, pH 7.5)
[8] = metal salt concentration 5 mM, screening conditions (PBS, 0.1% BSA, pH 7.4)
[9] = metal salt concentration 0.01 mM, HEPES conditions (100 mM HEPES, 0.05% BSA, 0.3 M sodium ascorbate, pH 7.5)
[10] = metal salt concentration 0.01 mM, screening conditions (50 mM Tris-HCl, […] KH2PO4, […] NaCl, 0.25 mM EDTA, 0.1% BSA, 0.3 M sodium ascorbate, pH 7.4)
[11] = metal salt concentration 1 mM, HEPES conditions (100 mM HEPES, 0.05% BSA, 0.3 M sodium ascorbate, pH 7.5)
[12] = metal salt concentration 1 mM, screening conditions (50 mM Tris-HCl, […] KH2PO4, […] NaCl, 0.25 mM EDTA, 0.1% BSA, 0.3 M sodium ascorbate, pH 7.4)
[13] = metal salt concentration 5 mM, HEPES conditions (100 mM HEPES, 0.05% BSA, 0.3 M sodium ascorbate, pH 7.5)
[14] = metal salt concentration 5 mM, screening conditions (50 mM Tris-HCl, […] KH2PO4, […] NaCl, 0.25 mM EDTA, 0.1% BSA, 0.3 M sodium ascorbate, pH 7.4)

SMILES: O.O.O.O.O.O.O.O.O.O.O=S(=O)([O-])[O-].[Na+].[Na+] [sodium sulfate]
- residual bioluminescent signal [1, 3]: 96 ± 3.7%
- residual bioluminescent signal [1, 4]: 96.8 ± 5%
- residual bioluminescent signal [1, 5]: 96.8 ± 4%
- residual bioluminescent signal [1, 6]: 96 ± 4.3%
- residual bioluminescent signal [1, 7]: 98.4 ± 1.1%
- residual bioluminescent signal [1, 8]: 95.6 ± 4.4%
- residual bioluminescent signal [2, 9]: 112 ± 4.9%
- residual bioluminescent signal [2, 10]: 111 ± 1.9%
- residual bioluminescent signal [2, 11]: 75.1 ± 66%
- residual bioluminescent signal [2, 12]: 108 ± 9.8%
- residual bioluminescent signal [2, 13]: 118 ± 11%
- residual bioluminescent signal [2, 14]: 109 ± 13%

SMILES: [Cl][Fe]([Cl])[Cl] [iron(III) chloride]
- residual bioluminescent signal [2, 9]: 91.5 ± 7.9%
- residual bioluminescent signal [2, 10]: 94.1 ± 10%
- residual bioluminescent signal [2, 11]: 2.32 ± 0.56%
- residual bioluminescent signal [2, 12]: 39.9 ± 12%
- residual bioluminescent signal [2, 13]: 0.985 ± 0.12%
- residual bioluminescent signal [2, 14]: 0.807%

SMILES: [Cl-].[Na+] [sodium chloride]
- residual bioluminescent signal [2, 9]: 97.4 ± 13%
- residual bioluminescent signal [2, 10]: 91.3 ± 5.2%
- residual bioluminescent signal [2, 11]: 104 ± 18%
- residual bioluminescent signal [2, 12]: 88.6 ± 1.3%
- residual bioluminescent signal [2, 13]: 111 ± 5%
- residual bioluminescent signal [2, 14]: 94.4 ± 11%

SMILES: O=C([O-])[O-].[Cs+].[Cs+] [caesium carbonate]
- residual bioluminescent signal [2, 9]: 91.5 ± 6.8%
- residual bioluminescent signal [2, 10]: 94.9 ± 6.5%
- residual bioluminescent signal [2, 11]: 100 ± 11%
- residual bioluminescent signal [2, 12]: 93 ± 4.2%
- residual bioluminescent signal [2, 13]: 87.4 ± 1.1%
- residual bioluminescent signal [2, 14]: 87.8 ± 5.2%

SMILES: O=S(=O)([O-])[O-].[Mn+2] [manganese(II) sulfate]
- residual bioluminescent signal [2, 9]: 112 ± 9.2%
- residual bioluminescent signal [2, 10]: 103 ± 12%
- residual bioluminescent signal [2, 11]: 101 ± 3.7%
- residual bioluminescent signal [2, 12]: 102 ± 5.1%
- residual bioluminescent signal [2, 13]: 71.9 ± 9.5%
- residual bioluminescent signal [2, 14]: 108.6 ± 0.66%

SMILES: [Cl][Pt-2]([Cl])([Cl])[Cl].[K+].[K+] [potassium tetrachloroplatinate(II)]
- residual bioluminescent signal [2, 9]: 93.6 ± 1.9%
- residual bioluminescent signal [2, 10]: 96.1 ± 1.4%
- residual bioluminescent signal [2, 11]: 16.3 ± 9.4%
- residual bioluminescent signal [2, 12]: 8.11 ± 2.9%
- residual bioluminescent signal [2, 13]: 3.38 ± 2.1%
- residual bioluminescent signal [2, 14]: 1.17 ± 0.82%

SMILES: CC#N.CC#N.CC#N.CC#N.F[B-](F)(F)F.[Cu+] [tetrakis(acetonitrile)copper(I) tetrafluoroborate]
- residual bioluminescent signal [1, 3]: 92.6 ± 2.9%
- residual bioluminescent signal [1, 4]: 90 ± 3%
- residual bioluminescent signal [1, 5]: 0.251 ± 0.095%
- residual bioluminescent signal [1, 6]: 0.838 ± 0.074%
- residual bioluminescent signal [1, 7]: 0.149 ± 0.095%
- residual bioluminescent signal [1, 8]: 0.354 ± 0.31%
- residual bioluminescent signal [2, 9]: 98.7 ± 11%
- residual bioluminescent signal [2, 10]: 103 ± 2.8%
- residual bioluminescent signal [2, 11]: 0.774 ± 0.32%
- residual bioluminescent signal [2, 12]: 0.538 ± 0.36%
- residual bioluminescent signal [2, 13]: 1.06 ± 0.76%
- residual bioluminescent signal [2, 14]: 0.628 ± 0.43%

SMILES: O=S(=O)([O-])[O-].[Fe+2] [iron(II) sulfate]
- residual bioluminescent signal [1, 3]: 92.06 ± 0.82%
- residual bioluminescent signal [1, 4]: 97.1 ± 1.1%
- residual bioluminescent signal [1, 5]: 12.2 ± 3.3%
- residual bioluminescent signal [1, 6]: 29 ± 1.3%
- residual bioluminescent signal [1, 7]: 0.329 ± 0.23%
- residual bioluminescent signal [1, 8]: 1.15 ± 0.23%
- residual bioluminescent signal [2, 9]: 83.1 ± 2.5%
- residual bioluminescent signal [2, 10]: 99.5 ± 4%
- residual bioluminescent signal [2, 11]: 2.25 ± 0.97%
- residual bioluminescent signal [2, 12]: 13.5 ± 2.4%
- residual bioluminescent signal [2, 13]: 0.704 ± 0.68%
- residual bioluminescent signal [2, 14]: 0.762 ± 0.34%

SMILES: O=C([O-])[O-].[K+].[K+] [potassium carbonate]
- residual bioluminescent signal [2, 9]: 90.4 ± 4.2%
- residual bioluminescent signal [2, 10]: 88.9 ± 2.2%
- residual bioluminescent signal [2, 11]: 93.2 ± 9.6%
- residual bioluminescent signal [2, 12]: 92.2 ± 5.6%
- residual bioluminescent signal [2, 13]: 96.4 ± 7%
- residual bioluminescent signal [2, 14]: 76.8 ± 4.4%

SMILES: O.O.O.O.O.O.O.O=S(=O)([O-])[O-].[Mg+2] [magnesium sulfate]
- residual bioluminescent signal [2, 9]: 85.7 ± 4.6%
- residual bioluminescent signal [2, 10]: 88.5 ± 5.2%
- residual bioluminescent signal [2, 11]: 99.3 ± 11%
- residual bioluminescent signal [2, 12]: 93.1 ± 12%
- residual bioluminescent signal [2, 13]: 97.7 ± 5.9%
- residual bioluminescent signal [2, 14]: 109 ± 27%

SMILES: [Cl][Fe][Cl] [iron(II) chloride]
- residual bioluminescent signal [1, 3]: 95.6 ± 6%
- residual bioluminescent signal [1, 4]: 99.7 ± 4.5%
- residual bioluminescent signal [1, 5]: 2.39 ± 1.2%
- residual bioluminescent signal [1, 6]: 10.5 ± 2.6%
- residual bioluminescent signal [1, 7]: 0.172 ± 0.13%
- residual bioluminescent signal [1, 8]: 0.779 ± 0.37%
- residual bioluminescent signal [2, 9]: 62.9 ± 8.6%
- residual bioluminescent signal [2, 10]: 85.9 ± 6.2%
- residual bioluminescent signal [2, 11]: 1.9 ± 1.7%
- residual bioluminescent signal [2, 12]: 3.45 ± 1.9%
- residual bioluminescent signal [2, 13]: 0.774 ± 0.53%
- residual bioluminescent signal [2, 14]: 0.404 ± 0.27%
